Results reported in PubChem BioAssay (EPA / NIEHS).
Results filed as inconclusive are left out. More than one record can exist for a structure, and the calls need not agree. Calls of active or inactive are those of the source. Rule for the calls, unless noted: active = hit-call score of the fitted dose curve at least 0.9, where 1 is the maximum; inactive = score below 0.9.

Assays:
[1] = BSK_3C_VCAM1: BioMAP Diversity Plus: 3C Assay for Vascular cell adhesion molecule 1 (VCAM1) Biomarker Activity (AID 2282999); conditions: BioMAP 3C HUVEC, VCAM1 ELISA, cytokine-stimulated; actives raise or lower the signal
Summary of the method: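 Human umbilical vein endothelial cells (3C system), biomarker read by ELISA 24 h after dosing; bidirectional fit against DMSO baseline. Cytotoxicity tracked by SRB total-protein staining in parallel cultures at biomarker time.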

[2] = BSK_4H_Eotaxin3: BioMAP Diversity Plus: 4H Assay for Eotaxin 3 Biomarker Activity (AID 2283000); conditions: primary human endothelial cells (HUVEC); actives raise or lower the signal
Summary of the method: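 Chemicals were added to human umbilical vein endothelium cultures, and Eotaxin-3 was quantified by ELISA at 24 h. Values were derived by bidirectional fitting with DMSO serving as negative control and activity baseline.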

[3] = target: human Peroxisome Proliferator-activated Receptor alpha (PPARa), PPARA (gene 5465) (UniProt Q07869); test: ATG_PPARa_TRANS: Attagene TRANS-FACTORIAL HepG2 Assay for human Peroxisome Proliferator-activated Receptor alpha (PPARa) (AID 2283001; active = hit-call score of the fitted dose curve at least 0.9, where 1 is the maximum;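 for AC50: potency for gain of reporter signal over DMSO so agonist or activator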)
Sequence of human Peroxisome Proliferator-activated Receptor alpha (PPARa), PPARA (gene 5465) (Q07869 whole entry, looked up, the tested form may be a part): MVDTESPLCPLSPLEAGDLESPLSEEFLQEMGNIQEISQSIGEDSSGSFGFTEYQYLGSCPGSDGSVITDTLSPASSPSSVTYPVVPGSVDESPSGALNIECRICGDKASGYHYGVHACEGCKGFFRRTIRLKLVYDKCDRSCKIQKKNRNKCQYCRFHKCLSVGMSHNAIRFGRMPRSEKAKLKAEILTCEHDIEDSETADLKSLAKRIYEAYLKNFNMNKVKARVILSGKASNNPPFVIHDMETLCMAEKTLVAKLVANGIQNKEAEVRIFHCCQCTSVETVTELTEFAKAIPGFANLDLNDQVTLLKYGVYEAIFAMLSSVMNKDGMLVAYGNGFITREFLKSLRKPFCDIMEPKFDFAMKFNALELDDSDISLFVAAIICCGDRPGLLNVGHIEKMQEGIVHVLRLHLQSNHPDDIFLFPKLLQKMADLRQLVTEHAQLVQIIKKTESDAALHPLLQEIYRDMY
Summary of the method: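 HepG2 cells transiently transfected with multiplexed GAL4-UAS reporters driven by exogenous chimeric NR-Gal4 proteins; reporter mRNA measured after 24 h dosing. Read-out by RT-PCR, 6-FAM labelling, HpaI digestion and capillary electrophoresis; gain of signal versus DMSO.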

[4] = read-out: Intercellular Adhesion Molecule 1 (ICAM1), ICAM1 (gene 3383); test: BSK_3C_ICAM1: BioMAP Diversity Plus: 3C Assay for Intercellular Adhesion Molecule 1 (ICAM1) Biomarker Activity (AID 2283003); conditions: primary human endothelial cells (HUVEC); actives raise or lower the signal
Summary of the method: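 HUVEC primary cells stimulated under 3C conditions; ICAM1 measured by ELISA 24 h after compound dosing. Curves fitted bidirectionally against the DMSO baseline. Overt cytotoxicity checked by SRB staining of parallel cultures.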

[5] = target: human Retinoic Acid Receptor beta (RARb), RARB (gene 5915) (UniProt P10826); test: ATG_RARb_TRANS: Attagene TRANS-FACTORIAL HepG2 Assay for human Retinoic Acid Receptor beta (AID 2283004; active = hit-call score of the fitted dose curve at least 0.9, where 1 is the maximum)
Sequence of human Retinoic Acid Receptor beta (RARb), RARB (gene 5915) (P10826 whole entry, looked up): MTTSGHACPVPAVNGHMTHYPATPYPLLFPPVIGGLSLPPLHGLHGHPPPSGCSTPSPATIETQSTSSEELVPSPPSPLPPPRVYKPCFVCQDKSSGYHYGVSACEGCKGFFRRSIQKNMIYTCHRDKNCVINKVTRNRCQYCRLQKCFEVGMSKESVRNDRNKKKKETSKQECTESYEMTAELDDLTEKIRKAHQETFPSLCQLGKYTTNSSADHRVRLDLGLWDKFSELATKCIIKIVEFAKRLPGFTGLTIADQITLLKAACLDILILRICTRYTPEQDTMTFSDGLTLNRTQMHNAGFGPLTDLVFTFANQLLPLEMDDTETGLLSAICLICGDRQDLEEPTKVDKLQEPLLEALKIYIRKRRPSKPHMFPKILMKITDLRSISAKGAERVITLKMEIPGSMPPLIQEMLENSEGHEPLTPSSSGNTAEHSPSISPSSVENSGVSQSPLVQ
Summary of the method: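 Transient transfection of HepG2 with multiple reporter units → chemical dosing, 24 h → total RNA isolation → RT with oligo(dT) → reporter-specific PCR, 6-FAM primer extension, HpaI digest → capillary electrophoresis. Positive direction vs DMSO control.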

[6] = BSK_3C_Proliferation: Cell Proliferation Assessment in the BioMAP Diversity Plus: 3C Assay (AID 2283006); conditions: primary human endothelial cells (HUVEC);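 for AC50: potency may reflect either rise or fall in cell number versus DMSO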
Summary of the method: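 Subconfluent HUVEC (3C system) cultured with chemical; relative cell number read at 48 h by sulforhodamine B total-protein staining (0.1% SRB after 10% TCA fixation, 560 nm). Bidirectional fit relative to DMSO.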

[7] = target: Nuclear receptor subfamily 1 group I member 2 (Homo sapiens) (UniProt O75469); test: ATG_PXR_TRANS: Attagene TRANS-FACTORIAL HepG2 Assay for human Pregnane X Receptor (PXR) (AID 2283008; active = hit-call score of the fitted dose curve at least 0.9, where 1 is the maximum)
Sequence of Nuclear receptor subfamily 1 group I member 2 (Homo sapiens) (O75469 whole entry, looked up, the tested form may be a part): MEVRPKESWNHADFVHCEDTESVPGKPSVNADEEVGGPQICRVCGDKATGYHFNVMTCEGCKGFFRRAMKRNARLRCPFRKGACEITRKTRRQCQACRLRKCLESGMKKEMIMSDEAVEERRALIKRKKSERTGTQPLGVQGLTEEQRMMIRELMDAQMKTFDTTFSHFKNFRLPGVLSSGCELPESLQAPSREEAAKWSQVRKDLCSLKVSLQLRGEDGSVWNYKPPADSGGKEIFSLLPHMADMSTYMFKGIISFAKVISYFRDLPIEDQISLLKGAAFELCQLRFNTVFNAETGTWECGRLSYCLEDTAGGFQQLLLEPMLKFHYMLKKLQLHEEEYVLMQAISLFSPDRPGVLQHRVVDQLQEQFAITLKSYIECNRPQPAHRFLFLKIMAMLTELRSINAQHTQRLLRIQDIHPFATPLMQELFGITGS
Summary of the method: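 Fluorescence intensity of FAM-labelled, HpaI-digested reporter amplicons, separated by capillary electrophoresis, quantifies induction. HepG2 cells with PXR-Gal4 trans-reporter system were exposed 24 h; DMSO defines baseline.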

[8] = target: human RAR-related Orphan Receptor gamma (RORg), RORC (gene 6097) (UniProt P51449); test: ATG_RORg_TRANS: Attagene TRANS-FACTORIAL HepG2 Assay for human RAR-related Orphan Receptor gamma (RORg) (AID 2283011; active = hit-call score of the fitted dose curve at least 0.9, where 1 is the maximum)
Sequence of human RAR-related Orphan Receptor gamma (RORg), RORC (gene 6097) (P51449 whole entry, looked up, the tested form may be a part): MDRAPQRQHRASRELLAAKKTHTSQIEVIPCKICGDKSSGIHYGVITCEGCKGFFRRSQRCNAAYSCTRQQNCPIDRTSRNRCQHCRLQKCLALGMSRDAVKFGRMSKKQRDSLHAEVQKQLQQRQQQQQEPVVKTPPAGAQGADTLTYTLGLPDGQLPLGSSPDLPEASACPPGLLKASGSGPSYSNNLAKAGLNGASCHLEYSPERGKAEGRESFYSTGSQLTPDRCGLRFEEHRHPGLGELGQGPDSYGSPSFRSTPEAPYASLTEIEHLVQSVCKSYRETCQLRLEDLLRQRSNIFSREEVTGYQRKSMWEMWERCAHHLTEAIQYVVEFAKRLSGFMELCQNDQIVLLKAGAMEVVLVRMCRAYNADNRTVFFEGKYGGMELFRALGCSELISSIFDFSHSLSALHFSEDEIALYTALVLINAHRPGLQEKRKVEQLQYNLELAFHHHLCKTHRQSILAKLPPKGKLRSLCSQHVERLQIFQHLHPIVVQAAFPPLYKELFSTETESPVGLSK
Summary of the method: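 First, HepG2 liver cells were transfected with GAL4-UAS-driven reporter constructs and the RORg-Gal4 fusion. Next, they were treated with chemical for 24 h. Finally, reporter mRNA was quantified by RT-PCR and capillary electrophoresis, with upward activity fitted against DMSO.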

[9] = target: human Retinoid X Receptor beta (RXRb), RXRB (gene 6257) (UniProt P28702); test: ATG_RXRb_TRANS: Attagene TRANS-FACTORIAL HepG2 Assay for human Retinoid X Receptor beta (RXRb) (AID 2283013; active = hit-call score of the fitted dose curve at least 0.9, where 1 is the maximum)
Sequence of human Retinoid X Receptor beta (RXRb), RXRB (gene 6257) (P28702 whole entry, looked up, the tested form may be a part): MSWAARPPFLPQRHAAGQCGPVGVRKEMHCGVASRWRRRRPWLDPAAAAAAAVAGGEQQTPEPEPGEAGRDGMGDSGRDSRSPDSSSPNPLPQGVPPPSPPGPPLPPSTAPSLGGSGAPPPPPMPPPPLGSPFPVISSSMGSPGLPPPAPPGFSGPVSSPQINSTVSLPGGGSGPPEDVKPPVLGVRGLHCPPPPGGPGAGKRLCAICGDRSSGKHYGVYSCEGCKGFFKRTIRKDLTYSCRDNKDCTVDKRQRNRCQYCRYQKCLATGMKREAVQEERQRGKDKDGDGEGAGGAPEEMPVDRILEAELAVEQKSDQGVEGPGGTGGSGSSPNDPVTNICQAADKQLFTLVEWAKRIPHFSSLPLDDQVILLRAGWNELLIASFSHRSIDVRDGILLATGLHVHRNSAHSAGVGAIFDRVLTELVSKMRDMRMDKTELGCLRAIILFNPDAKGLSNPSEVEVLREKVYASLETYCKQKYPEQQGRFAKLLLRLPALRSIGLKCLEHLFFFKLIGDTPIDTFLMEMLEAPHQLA
Summary of the method: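 HepG2 cells were transiently transfected with multiplexed GAL4-UAS reporters and a chimeric RXRb-Gal4 construct, then exposed for 24 h. Reporter mRNA was quantified by RT-PCR, FAM labeling, HpaI digestion and capillary electrophoresis; gain of signal was scored against DMSO.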

[10] = read-out: E-selectin (Homo sapiens) (UniProt P16581); test: BSK_3C_Eselectin: BioMAP Diversity Plus: 3C Assay for Eselectin Biomarker Activity (AID 2283015); conditions: primary human endothelial cells (HUVEC); actives raise or lower the signal
Summary of the method: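 ELISA read-out of E-selectin on endothelial monolayers after 24 h chemical treatment. Human umbilical vein primary cells served as the system, with DMSO defining baseline activity for bidirectional fitting.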

[11] = read-out: Interleukin-1 alpha (IL1a), IL1A (gene 3552); test: BSK_BE3C_IL1a: BioMAP Diversity Plus: BE3C Assay for Interleukin-1 alpha (IL1a) Biomarker Activity (AID 2283016); conditions: primary human bronchial epithelial cells; actives raise or lower the signal
Summary of the method: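 Human primary bronchial epithelial cells, 24 h chemical exposure; IL-1a quantified by ELISA, fitted bidirectionally against DMSO. Cytotoxicity assessed in parallel by SRB total-protein staining at the time of measurement.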

[12] = read-out: Monocyte Chemoattractant Protein-1 (MCP1), CCL2 (gene 6347); test: BSK_3C_MCP1: BioMAP Diversity Plus: 3C Assay for Monocyte Chemoattractant Protein-1 (MCP1) Biomarker Activity (AID 2283017); conditions: primary human endothelial cells (HUVEC); actives raise or lower the signal
Summary of the method: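 ELISA read-out of MCP-1 from human umbilical vein endothelial cell cultures harvested 24 h post-dosing. Gain or loss of signal was fitted relative to DMSO.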

[13] = read-out: Human Leukocyte Antigen - DR isotype (HLADR), HLA-DRA (gene 3122); test: BSK_3C_HLADR: BioMAP Diversity Plus: 3C Assay for Human Leukocyte Antigen - DR isotype (HLADR) Biomarker Activity (AID 2283019); conditions: primary human endothelial cells (HUVEC); actives raise or lower the signal
Summary of the method: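 ELISA readout of surface HLA-DR on human umbilical vein endothelium, taken 24 h after chemical treatment. Gain- and loss-of-signal were both fitted relative to DMSO.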

[14] = target: human Peroxisome Proliferator-activated Receptor delta (PPARd), PPARD (gene 5467) (UniProt Q03181); test: ATG_PPARd_TRANS: Attagene TRANS-FACTORIAL HepG2 Assay for human Peroxisome Proliferator-activated Receptor delta (PPARd) (AID 2283002; active = hit-call score of the fitted dose curve at least 0.9, where 1 is the maximum)
Sequence of human Peroxisome Proliferator-activated Receptor delta (PPARd), PPARD (gene 5467) (Q03181 whole entry, looked up, the tested form may be a part): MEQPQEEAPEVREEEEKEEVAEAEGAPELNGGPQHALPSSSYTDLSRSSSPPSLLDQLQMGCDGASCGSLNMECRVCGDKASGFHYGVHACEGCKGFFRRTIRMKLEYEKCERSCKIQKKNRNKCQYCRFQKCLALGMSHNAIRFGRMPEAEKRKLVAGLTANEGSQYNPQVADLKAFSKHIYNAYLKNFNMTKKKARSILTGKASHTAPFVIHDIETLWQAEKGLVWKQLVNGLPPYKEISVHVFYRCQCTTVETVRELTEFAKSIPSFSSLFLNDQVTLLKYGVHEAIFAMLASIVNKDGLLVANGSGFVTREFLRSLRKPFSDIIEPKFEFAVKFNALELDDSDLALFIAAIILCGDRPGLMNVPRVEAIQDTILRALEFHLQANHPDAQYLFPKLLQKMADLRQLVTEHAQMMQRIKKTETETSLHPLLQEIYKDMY
Summary of the method: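 HepG2 cells transiently transfected with GAL4-UAS multiplexed reporter units driven by exogenous chimeric NR-GAL4 proteins; 24 h compound exposure. Reporter mRNA measured by RT-PCR, 6-FAM primer extension, HpaI digestion and capillary electrophoresis; gain of signal fitted relative to DMSO.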

[15] = target: Retinoic acid receptor alpha (Homo sapiens) (UniProt P10276); test: ATG_RARa_TRANS: Attagene TRANS-FACTORIAL HepG2 Assay for human Retinoic Acid Receptor alpha (RARa) (AID 2283005; active = hit-call score of the fitted dose curve at least 0.9, where 1 is the maximum)
Summary of the method: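 HepG2 transiently transfected with multiplex GAL4-UAS reporter units including a human RARa–GAL4 chimera; 24 h compound exposure. Reporter mRNA quantified by RT-PCR, 6-FAM labeling and capillary electrophoresis; gain of signal versus DMSO.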

[16] = target: Peroxisome proliferator-activated receptor gamma (Homo sapiens) (UniProt P37231); test: ATG_PPARg_TRANS: Attagene TRANS-FACTORIAL HepG2 Assay for human Peroxisome Proliferator-activated Receptor-gamma (PPARg) (AID 2283007; active = hit-call score of the fitted dose curve at least 0.9, where 1 is the maximum)
Summary of the method: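 Transient transfection of HepG2 with GAL4-UAS-driven reporter units; chemical dosing 24 h; total RNA → oligo(dT) RT → PCR with reporter primers → 6-FAM primer extension → HpaI digest 2 h 37 C → capillary electrophoresis. Positive direction vs DMSO.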

[17] = target: human Retinoic Acid Receptor gamma (RARg), RARG (gene 5916) (UniProt P13631); test: ATG_RARg_TRANS: Attagene TRANS-FACTORIAL HepG2 Assay for human Retinoic Acid Receptor gamma (RARg) (AID 2283009; active = hit-call score of the fitted dose curve at least 0.9, where 1 is the maximum)
Sequence of human Retinoic Acid Receptor gamma (RARg), RARG (gene 5916) (P13631 whole entry, looked up, the tested form may be a part): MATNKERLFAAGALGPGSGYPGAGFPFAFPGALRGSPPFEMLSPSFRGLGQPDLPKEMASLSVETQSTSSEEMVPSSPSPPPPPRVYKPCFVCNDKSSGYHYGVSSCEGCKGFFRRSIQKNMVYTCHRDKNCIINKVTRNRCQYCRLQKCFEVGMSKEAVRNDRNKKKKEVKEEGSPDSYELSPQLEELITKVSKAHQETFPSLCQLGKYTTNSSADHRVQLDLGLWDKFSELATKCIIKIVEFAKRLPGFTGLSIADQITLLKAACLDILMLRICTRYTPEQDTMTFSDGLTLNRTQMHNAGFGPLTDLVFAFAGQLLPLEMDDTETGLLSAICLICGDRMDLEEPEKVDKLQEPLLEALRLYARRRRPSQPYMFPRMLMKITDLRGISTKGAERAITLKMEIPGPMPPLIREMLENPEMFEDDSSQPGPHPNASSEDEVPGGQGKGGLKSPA
Summary of the method: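 HepG2 transiently transfected with GAL4-UAS reporter units and chimeric NR-Gal4 constructs; 24 h compound exposure. Reporter mRNA quantified by RT-PCR, FAM labeling, HpaI digestion and capillary electrophoresis; gain-of-signal versus DMSO.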

[18] = target: Retinoic acid receptor RXR-alpha (Homo sapiens) (UniProt P19793); test: ATG_RXRa_TRANS: Attagene TRANS-FACTORIAL HepG2 Assay for human Retinoid X Receptor alpha (RXRa) (AID 2283012; active = hit-call score of the fitted dose curve at least 0.9, where 1 is the maximum)
Sequence of Retinoic acid receptor RXR-alpha (Homo sapiens) (P19793 whole entry, looked up, the tested form may be a part): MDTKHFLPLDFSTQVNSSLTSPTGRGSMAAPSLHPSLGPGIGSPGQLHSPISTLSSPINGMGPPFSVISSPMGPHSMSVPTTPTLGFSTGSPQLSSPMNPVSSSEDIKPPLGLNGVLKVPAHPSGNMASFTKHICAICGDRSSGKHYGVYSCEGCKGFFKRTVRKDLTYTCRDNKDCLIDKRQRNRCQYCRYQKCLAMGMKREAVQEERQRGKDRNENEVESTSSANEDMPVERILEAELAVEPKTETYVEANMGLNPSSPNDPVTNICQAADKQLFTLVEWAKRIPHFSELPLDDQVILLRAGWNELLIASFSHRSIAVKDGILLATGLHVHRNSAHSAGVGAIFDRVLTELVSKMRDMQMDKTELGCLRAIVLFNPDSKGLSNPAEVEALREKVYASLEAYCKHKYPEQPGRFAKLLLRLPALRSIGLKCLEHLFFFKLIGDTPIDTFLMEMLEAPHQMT
Summary of the method: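 HepG2 cells transiently transfected with GAL4-UAS reporter units and chimeric RXRa-Gal4 protein, treated 24 h. Reporter mRNA measured by RT-PCR, fluorescent labelling, HpaI digestion and capillary electrophoresis. Induction fitted against DMSO.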

[19] = target: human Thyroid Receptor alpha (THRa1), THRA (gene 7067) (UniProt P10827); test: ATG_THRa1_TRANS: Attagene TRANS-FACTORIAL HepG2 Assay for human Thyroid Receptor alpha (THRa1) (AID 2283014; active = hit-call score of the fitted dose curve at least 0.9, where 1 is the maximum)
Sequence of human Thyroid Receptor alpha (THRa1), THRA (gene 7067) (P10827 whole entry, looked up, the tested form may be a part): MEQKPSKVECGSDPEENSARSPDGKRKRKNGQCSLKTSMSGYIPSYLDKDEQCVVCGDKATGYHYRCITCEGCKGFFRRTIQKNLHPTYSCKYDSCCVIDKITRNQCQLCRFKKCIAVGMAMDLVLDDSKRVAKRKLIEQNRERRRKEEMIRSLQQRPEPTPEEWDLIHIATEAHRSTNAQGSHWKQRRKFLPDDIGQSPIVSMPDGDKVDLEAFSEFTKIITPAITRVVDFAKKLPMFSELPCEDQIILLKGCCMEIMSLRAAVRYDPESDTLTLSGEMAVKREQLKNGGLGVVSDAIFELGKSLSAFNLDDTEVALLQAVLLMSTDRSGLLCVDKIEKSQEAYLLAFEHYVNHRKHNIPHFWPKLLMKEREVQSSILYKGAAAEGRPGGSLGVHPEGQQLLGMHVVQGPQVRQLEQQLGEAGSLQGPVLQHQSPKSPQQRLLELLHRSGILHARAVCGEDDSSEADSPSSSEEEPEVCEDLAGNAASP
Summary of the method: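 Reporter transcript induction, read by capillary electrophoresis of 6-FAM-labelled RT-PCR products, reflects activity of a transfected THRa1-Gal4 fusion in HepG2 liver cells. Cells were dosed for 24 h; activity was fitted in the positive direction against DMSO.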

[20] = read-out: Monocyte Chemoattractant Protein-1 (MCP1), CCL2 (gene 6347); test: BSK_4H_MCP1: BioMAP Diversity Plus: 4H Assay for Monocyte Chemoattractant Protein-1 (MCP1) Biomarker Activity (AID 2283018); conditions: primary human endothelial cells (HUVEC); actives raise or lower the signal
Summary of the method: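 Human umbilical vein endothelial cells (4H system) exposed to chemicals for 24 h in 96-well format. MCP-1 measured by ELISA; bidirectional fitting against DMSO, with SRB total-protein staining in parallel cultures for cytotoxicity.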

Measured: AC50

Sequence of E-selectin (Homo sapiens) (P16581 whole entry, looked up): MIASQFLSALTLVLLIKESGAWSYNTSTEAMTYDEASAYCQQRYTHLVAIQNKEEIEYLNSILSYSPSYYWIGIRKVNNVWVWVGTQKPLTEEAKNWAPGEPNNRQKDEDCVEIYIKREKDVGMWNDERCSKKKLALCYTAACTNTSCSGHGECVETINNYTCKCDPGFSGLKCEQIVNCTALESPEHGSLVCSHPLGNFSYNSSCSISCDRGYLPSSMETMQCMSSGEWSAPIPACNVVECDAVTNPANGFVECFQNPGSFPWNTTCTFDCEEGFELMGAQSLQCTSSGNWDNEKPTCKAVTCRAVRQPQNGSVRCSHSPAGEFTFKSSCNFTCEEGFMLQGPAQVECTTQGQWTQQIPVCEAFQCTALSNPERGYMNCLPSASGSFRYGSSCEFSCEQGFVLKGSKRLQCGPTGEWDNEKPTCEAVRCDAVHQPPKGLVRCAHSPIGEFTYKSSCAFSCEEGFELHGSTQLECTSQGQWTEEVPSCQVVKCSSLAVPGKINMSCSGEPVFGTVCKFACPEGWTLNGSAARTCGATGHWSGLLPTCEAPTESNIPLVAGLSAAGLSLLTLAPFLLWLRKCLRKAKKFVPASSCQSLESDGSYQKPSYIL

CCOC(=O)c1ccccc1C(=O)OCC
inactive: [1] | [2] | [3] | [4] | [5] | [6] | [7] | [8] | [9] | [10] | [11] | [12] | [13]

O=C(O)C(F)(OC(F)(F)C(F)(F)C(F)(F)F)C(F)(F)F (stereo not given)
active: [2] 8.11 µM | [3] 16.9 µM | [6] 220 nM | [16] 102 µM | [12] 49.3 µM
inactive: [1] | [2] | [3] | [14] | [4] | [5] | [15] | [6] | [16] | [7] | [17] | [8] | [18] | [9] | [19] | [10] | [11] | [12] | [20] | [13]

O=S(=O)(F)C(F)(F)C(F)(F)C(F)(F)C(F)(F)C(F)(F)C(F)(F)C(F)(F)C(F)(F)F
inactive: [1] | [2] | [3] | [14] | [4] | [15] | [6] | [16] | [7] | [17] | [18] | [19] | [10] | [11] | [12] | [13]

CC(C)Nc1ccc(Nc2ccccc2)cc1
inactive: [3] | [5] | [15] | [17] | [8] | [18] | [9] | [19]
active: [1] 8.53 µM | [2] 8.74 µM | [4] 17.4 µM | [6] 1820 nM | [16] 23.9 µM | [7] 2.71 µM | [10] 10.6 µM | [11] 6.48 µM | [12] 9.95 µM | [20] 6.18 µM | [13] 4.45 µM

CCCCOCCOP(=O)(OCCOCCCC)OCCOCCCC
inactive: [1] | [2] | [3] | [14] | [4] | [5] | [15] | [6] | [7] | [17] | [8] | [9] | [10] | [11]
active: [16] 58.7 µM | [9] 24.8 µM | [12] 3.97 µM | [13] 12.8 µM

Cc1ccc2c(c1N)C(=O)c1ccccc1C2=O
inactive: [1] | [3] | [14] | [4] | [6] | [16] | [18] | [9] | [19] | [10] | [11] | [12] | [20]
active: [2] 9.4 µM | [7] 2.89 µM | [13] 15 µM

c1ccc2c(c1)sc1ccccc12
inactive: [1] | [2] | [3] | [4] | [6] | [16] | [7] | [17] | [19] | [10] | [11] | [12] | [13]
